TDP1 cell noCPT – qHTS for Inhibitors of human tyrosyl-DNA phosphodiesterase 1 (TDP1): qHTS in cells in absence of CPT; DT40 Tdp1-/- hTDP1 cells, no CPT, ATP luminescence, 48 h; Potency, µM (doses to about 46.2 µM), usual class: inhibitors; actives 15% (n = 420,000); also: nearly all actives have a fitted effect of over 55% in size
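DT40 Tdp1-/-;hTDP1 cells, no CPT (DMSO vehicle only), 400 cells/well; compounds pin-transferred; ≥48 hr, 37 °C; CellTiter-Glo 30 min RT dark, luminescence read.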
HT1080 IDH1KD tx – qHTS for induction of synthetic lethality in tumor cells producing 2HG: qHTS for the HT-1080-IDH1KD cell line. HT-1080 IDH1 knockdown viability, ATP luminescence, 48 h. Potency, µM (top dose mostly 46.1 µM), usual class: cytotoxic. actives 2% (n = 360,000)
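Luminescent ATP read-out (CellTiter-Glo, 10 min at room temperature) after 48 h compound exposure at 37 °C gave viability of IDH1-knockdown HT-1080 cells. Activity was normalised to DMSO and cell-free wells, then fitted as concentration-response curves.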
HT1080NT lethal – qHTS for induction of synthetic lethality in tumor cells producing 2HG: qHTS for the HT-1080-NT fibrosarcoma cell line; HT-1080-NT fibrosarcoma viability, CellTiter-Glo ATP luminescence, 48 h; Potency, µM (titrated, usually from 46.1 µM), hits mostly cytotoxic; actives 1.6% (n = 360,000); AID 686970, 2013;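 also: NT is the 2HG producing partner of a matched IDH1 knockdown line; nearly all actives have a fitted effect of over 55% in size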
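750 cells/well, RPMI + 5% FBS; 2 h settle, compound pin-transfer, 48 h at 37 degrees C. CellTiter-Glo 10 min RT, luminescence. Normalized to DMSO and media-only wells.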
IL-1B inflam inh – qHTS for Inhibitors of Inflammasome Signaling: IL-1-beta AlphaLISA Primary Screen; THP-1 LPS/ATP IL-1B secretion, AlphaLISA, 16 h; hits give low values; activity change, % at 57.5 µM; actives 4.7% (n = 360,000); AID 743279, 2014; in the data active = activity change below about -50%; inconclusive = mostly about -30% to -49%
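Secreted IL-1B measured by AlphaLISA bead assay after 16 h compound exposure of THP-1 cells; compounds (final up to 57.5 uM) added 1 h before LPS (250 ng/mL) and ATP (1.25 mM) stimulation; lower signal means less secretion.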
DT40 TDP1 CPT – qHTS for Inhibitors of human tyrosyl-DNA phosphodiesterase 1 (TDP1): qHTS in cells in presence of CPT; chicken DT40 Tdp1-/-;hTDP1 cells + 20 nM CPT, ATP luminescence, 48 h; Potency, µM (titrated, usually from 46.2 µM), usual class: inhibitors; actives 12% (n = 420,000); also: nearly all actives have a fitted effect of over 55% in size
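Chicken DT40 Tdp1-/- cells stably complemented with human TDP1 were seeded at 400 cells/well in medium containing 20 nM camptothecin, exposed to pin-transferred compounds, and grown at 37 °C for at least 48 hr. Viability was read as ATP luminescence.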
A number is an active result; – = inactive; ? = inconclusive; · = not tested or not shown. Most compounds without a hit are left out; they make up all but 19% or so of the library. Unless noted, calls follow the shape of the dose curve; as a rule, active = well fitted curve in the direction sought with a large enough effect; inconclusive = small, poorly fitted or top-dose-only effect, or another doubt; inactive = no such curve, though single readings can be large; an effect the other way counts as inactive or inconclusive.

SMILES | TDP1 cell noCPT | HT1080 IDH1KD tx | HT1080NT lethal | IL-1B inflam inh | DT40 TDP1 CPT
c1ccc2c(c1)ccn2-n1ccc2ccccc21 | 13µM | · | · | · | –
CC1(Cc2ccccc2Cl)C(=O)Nc2ccc(OC(F)(F)F)cc21 (configuration not stated) | ? | 29.1µM | ? | – | 23.1µM
COC(=O)C1Cc2ccccc2CN1C(=O)CCl (configuration not stated) | 15µM | 15µM | 8.2µM | -97 | 15µM
Cc1ccc(CN2CCN(Cc3ccc4cccc(F)c4n3)CC2CCO)cc1 (configuration not stated) | – | – | – | – | –
O=C(NC1CCCC1)C(c1ccc(F)cc1)N(Cc1ccc(Cl)cc1)C(=O)CCl (configuration not stated) | 4.1µM | – | – | -102 | 3.3µM
Cc1ccc(C(=O)NCCc2c[nH]c3ccccc23)c(C)c1 | – | – | – | – | –
O=C(COC(=O)CCN1C(=O)C2CC=CCC2C1=O)NCCc1ccc(F)cc1 (configuration not stated) | – | – | – | – | –
Cn1c(CSCc2ccc(Cl)c(Cl)c2)nnc1SCC(=O)Nc1nccs1 | 18µM | – | – | – | 26µM
CCCCNC(=S)NNC(=O)c1csc2ccccc12 | 25.9µM | – | ? | – | ?
Cc1ccc2c(CN(C)Cc3ccc(Cl)cc3Cl)cc(=O)oc2c1 | ? | – | – | ? | –
CC(=O)Nc1ccc(N=Cc2c(O)c3ccccc3oc2=O)cc1 | – | – | – | – | 21µM
COc1ccc(Cn2c(C3CC3)nc3ccc(NC(C)=O)cc3c2=O)cc1 | – | – | – | – | –
COc1ccccc1NC(=O)CN1C(=O)C(c2ccc(F)cc2)=NC12CCCCC2 | 23µM | · | · | · | ?
O=C(COc1cccc2c1CCNC2=O)Nc1ccc(Cl)cc1 | ? | – | – | – | 18µM
CCn1c(=O)c(C(=O)NCc2ccc(Cl)cc2)c(O)c2ccccc21 | ? | – | – | – | 20.6µM
COC(=O)c1ccc(CN2CCCCC2)cc1 | – | – | – | – | –
Cc1cccn2c(=O)c3cc(C(=O)NCc4ccc(F)cc4)c(=N)n(CC4CCCO4)c3nc12 (configuration not stated) | 23µM | – | – | – | ?
CCCCN(C=O)c1c(CC)nc2ccc(C(=O)NCCOc3ccc(OC)cc3)cn12 | ? | – | – | – | ?
CCOc1ccccc1CNC(=O)CCCN1C(=O)COc2ccc(C)cc21 | 18µM | · | · | · | ?
COc1ccc(C(=O)c2ccccc2)c2c(O)ccc(C(=O)c3ccccc3)c12 | 16µM | – | – | – | ?
CC(C)C(NC(=O)OCc1ccccc1)C(=O)N1CCOCCOCCOCC1 (configuration not stated) | ? | – | – | – | –
Cc1cccc(N(Cc2ccccc2)C(=O)C2CCN(C(=O)c3ccccc3C)CC2)c1 | 5.8µM | – | – | – | 11.6µM
CC(=O)Nc1ccc(NC(=O)c2cccc3c2-c2ccccc2C3=O)cc1 | 18µM | – | – | – | 21µM
COC(=O)CC1Oc2ccc(F)cc2-n2cc(-c3ccc(Cl)cc3)nc21 (configuration not stated) | 4.1µM | · | · | · | 9.2µM
CC(=O)NCCc1ccc(S(=O)(=O)N2CCN(c3nc(-c4ccccc4)c(C)s3)CC2)cc1 | – | – | – | – | ?
SMILES | TDP1 cell noCPT | HT1080 IDH1KD tx | HT1080NT lethal | IL-1B inflam inh | DT40 TDP1 CPT
Oc1ccc(N=Nc2ccc3c(c2)OCCO3)c2ncccc12 | 2.1µM | 3.7µM | ? | – | 2.9µM
C=CCn1cnc2c(nnn2-c2ccc(C)c(Cl)c2)c1=O | – | – | – | – | –
CCOC(=O)C1=C(Nc2ccccc2)CSC1 | – | – | – | – | –
Cc1cc(Nc2cc(F)ccc2C)nc(-n2nc(C)cc2C)n1 | 5.2µM | · | · | · | 5.2µM
CNC(=O)C1CCC(Cn2c(=O)[nH]c3ccsc3c2=O)CC1 (configuration not stated) | – | · | · | · | –
Cc1ccc(Cc2c(-c3ccc(Cl)cc3)nc3ccc(Br)cn23)cc1 | 26µM | – | – | – | 16µM
COc1ccc(CCNC(=O)C2CCCN(c3ncnc4c3nc3n4CCCCC3)C2)c(OC)c1 (configuration not stated) | ? | – | – | – | ?
O=C(Nc1cc(C(F)(F)F)ccc1F)C1Cc2c(-c3ccccc3Oc3ccccc3)ccnc2O1 (configuration not stated) | 18µM | ? | ? | – | ?
CCOc1ccc(OCC)c(NC(=O)CN2CCN(c3cccc(C)c3C)CC2)c1 | 23.1µM | – | – | – | 16.4µM
CNC(=S)N/N=C/C1=CCC2CC1C2(C)C (configuration not stated) | ? | – | – | – | 7.3µM
O=C(CSc1nc2nc(-c3cccs3)cc(C(F)(F)F)c2c(=O)[nH]1)C(F)(F)F | ? | ? | ? | – | 13µM
Cc1ccc(-c2cn3nc(N4CCC(C(=O)Nc5ccccc5C)CC4)sc3n2)cc1 | ? | · | · | · | –
Cc1nn2c(-c3cccc(NC(=O)c4ccccc4)c3)nnc2c2ccccc12 | 2.9µM | · | · | · | 4.6µM
Cc1ccc(CNC(=O)C(=O)NCCC2CCCCN2S(=O)(=O)c2ccc(C)cc2)cc1 (configuration not stated) | ? | – | – | – | 23µM
COc1ccc(NC(=O)CSC2=C(C#N)C(c3ccco3)C(C(=O)Nc3nc4ccccc4s3)=C(C)N2)cc1 (configuration not stated) | ? | – | – | – | ?
C[N+](C)(C)CCCCCC(=O)/C=N/O | – | – | – | – | –
Cc1ccc(-c2nc3c(c(SCC(=O)N4CCCCC4)n2)Cc2cc(C)ccc2O3)cc1 | ? | · | · | · | –
NC(=O)CSc1nnc(C2CC2)n1-c1ccccc1 | – | – | – | – | –
CCOC(=O)c1cnc2c(C)c(Cl)ccc2c1NCCc1ccc(OC)c(OC)c1 | 16.4µM | · | · | · | ?

Bioassay records: PubChem, National Center for Advancing Translational Sciences (NCATS)
